The results in this text go back to the OligoGym collection.
Note: reference of the scale not given here.

For the first assay, the target named is HNRNPL. The assay can be described thus: pooled miR-30 sensor sort-seq; sequence = guide strand. The note with it: shRNA.
Take TCTTGAACACATTCAAGCGTGT: the sensor-assay potency score (higher = more potent) turned out to be 0.0553.
Regarding TAGAGTAGTTGACAAAAGCTGG, the sensor-assay potency score (higher = more potent) is -0.329.
On the same count and under the same terms, in the case of TTGAACACATTCAAGCGTGTAG it was 0.215; in that of TAAAAGTGAAGGTTAATCTTGG, 0.553; in that of TTCTTGAACACATTCAAGCGTG, -0.271.
For the sequence TTAAGGTTAAGTAAGCCTCTAC, the sensor-assay potency score (higher = more potent) worked out at 0.152.
The same measure, in the same setting: in the case of TTAAAAGTGAAGGTTAATCTTG it was -0.688; in that of TTGTGTAGTCCCAAGTATCCTG, 0.0698.

The target in the next assay is HNRNPU. The assay is described as above. To be noted: shRNA.
As for TTCTTCTTCAACAGGTGGCTGA, the sensor-assay potency score (higher = more potent) is -0.158.
The same measure, in the same setting: in the case of TTGAGTAACTACCACGGCCAGG it was -1.38; in that of TTTCATCAAACTTTTCTCCATA, -0.817; in that of TTATCCATAATAGTATTTGTGC, -0.391.
Still for that read-out and setting: in the case of TATTGCTTTTCTTTGAGCCAGT it was -0.865; in that of TTTGCTTCTTAAAACCTGCCAC, 0.467.
Same read-out and setting: in the case of TTCATCTCAAAACACACTTTGC it was -0.868; in that of TTCTTCCTTATATTGCTCCAAG, -1.21; in that of TAAAATTTCGCTTCTTTCGGGC, 0.159.
AACTACAACAGCTTTTCGCTGG displayed a sensor-assay potency score (higher = more potent) of 0.276.
Still for that read-out and setting: in the case of TTGCTTATAGTCTTCATCTTTT it was -0.867.

For the next assay, the target named is HOOK2. Described as above. The note with it: shRNA.
TCCTCTGCAACTCCAGATCTGC displayed a sensor-assay potency score (higher = more potent) of -1.56.
On the same count and under the same terms, in the case of TTTTTCTCGCAACTGATGGCAC it was -0.412.
Turning to TTTCTCAAAGTCCATCTCCAGG, the sensor-assay potency score (higher = more potent) is -1.2.
The sequence TCACTTAGGAAATAGTACCTGC yielded a sensor-assay potency score (higher = more potent) of -0.233.
On the same count and under the same terms, in the case of TACGTCTCTGGTGACAGGGAGT it was -0.714; in that of ATGGTCTGCATGACCATGCGGG, -1.25.
In turn, TACTAGGCTCCGTAAGACCATC yielded a sensor-assay potency score (higher = more potent) of -1.58.
On the same count and under the same terms, in the case of TTCTGACACAGGATGCGCCAGG it was -0.785; in that of TTAGGAAATAGTACCTGCGGGA, -0.0973.
The same measure, in the same setting: in the case of TCAGCTTCCAGTTGGGACCTGG it was -0.00912; in that of TTCCATGGTCTGCATGACCATG, -1.55.
Still for that read-out and setting: in the case of TGGAACGTCTGTAACCAGGTGA it was 0.0642.

The next assay deals with HOXA6. The description is as above. The note with it: shRNA.
TTGTACTGCTGCTCGGGAGAAA showed a sensor-assay potency score (higher = more potent) of -0.818.
Still for that read-out and setting: in the case of TTGGTAGAAACAAGGTGAGGTG it was -0.106.
Sequence ATTGATGAGCTTGTTTTCCTTT returned a sensor-assay potency score (higher = more potent) of 0.0267.
Same read-out and setting: in the case of TTGGCGATCTCGATGCGGCGGC it was -0.809.
Same read-out and setting: in the case of TTGTCCGGGAGACTCGACGCCC it was -0.988; in that of TGAGGTGTACGTCTTGTCCGGG, -0.648.
As to TTATCAGAATAGAAACACGAGG, the sensor-assay potency score (higher = more potent) was -1.05.
On the same count and under the same terms, in the case of TGTTGGTAGAAACAAGGTGAGG it was -1.56.
On the same count and under the same terms, in the case of TATCAGAATAGAAACACGAGGC it was -0.218.
